From PubChem BioAssay AID651930 (Southern Research Specialized Biocontainment Screening …, 2012)
Calls of active or inactive are those of the source. No rule for the calls is given here.

assay: Vero 76 cell cytotoxicity, dose response, cytotoxicity control for VEEV inhibitor project, set 9 (AID 651930); settings: Vero 76 cytotoxicity; series mostly up to 25 µM; viability: at the top concentration

SMILES | viability
CCN1CCN(Cc2nc3ccc([N+](=O)[O-])cc3c(=O)n2C)CC1 | 85.9% (inactive)
CN1CCN(C)C(=Nc2ccc([N+](=O)[O-])cc2C(=O)Nc2ccccc2)C1 | 83.9% (inactive)
O=c1nc(Nc2ccc(CCc3ccccc3)cc2)sc2ncccc12 | 83.9% [at 50 µM] (inactive)
COc1ccccc1-n1c(CN2CCNCC2)nc2ccc([N+](=O)[O-])cc2c1=O | 75.6% (inactive)
O=c1nc(Nc2ccccc2OCc2ccccc2)sc2ncccc12 | 92.6% (inactive)
O=c1nc(Nc2ccc(OCc3ccccc3)cc2)sc2ncc([N+](=O)[O-])cc12 | 96.3% (inactive)
O=c1nc(Nc2ccc(F)cc2)sc2ncccc12 | 96.5% (inactive)
O=C1CN(Cc2nc3ccc([N+](=O)[O-])cc3c(=O)n2-c2ccccc2F)CCN1 | 93.4% [at 50 µM] (inactive)
CN(C)c1ccc(-n2c(CN3CCNCC3)nc3ccc([N+](=O)[O-])cc3c2=O)cc1 | 84.7% (inactive)
COc1cccc(-n2c(CN3CCNCC3)nc3ccc([N+](=O)[O-])cc3c2=O)c1 | 84.9% (inactive)
CCN1CCN(Cc2nc3ccc(S(=O)(=O)O)cc3c(=O)n2-c2ccccc2)CC1 | 97.8% (inactive)
CCN1CCN(Cc2nc3ccc(-c4nn[nH]n4)cc3c(=O)n2-c2ccccc2)CC1 | 86.7% [at 50 µM] (inactive)
CN1CCN(C)C(=Nc2ccc(F)cc2C(=O)Nc2ccccc2)C1 | 99.3% [at 50 µM] (inactive)
CCN1CCN(Cc2nc3ccc(C(=O)O)cc3c(=O)n2-c2ccccc2)CC1 | 87.7% (inactive)
CCN1CCN(CC2Nc3ccc([N+](=O)[O-])cc3C(=O)N2c2ccccc2F)CC1 (stereo unspecified) | 86% (inactive)
CCN1CCN(c2nc3ccc([N+](=O)[O-])cc3c(=O)n2-c2ccccc2)CC1 | 94.8% (inactive)
